# From PubChem BioAssay AID651820 (National Center for Advancing Translational Sciences (NCATS), 2012)
# Hit rate of the full screen: of about 340,000 compounds, about 12,000 (3.5%) were called active. Another 18% or so got no clear call; they are omitted. The sample as a whole holds a higher share of actives than the screen did. A number with no mark means an inactive call. Calls follow the shape of the dose curve; as a rule, active = well fitted inhibition curve with a large enough effect; inconclusive = small, poorly fitted or top-dose-only effect, or another doubt; inactive = no such curve, though single readings can be large or run the other way.
# Experiment: qHTS Assay for Inhibitors of Hepatitis C Virus (HCV)
# Conditions: Huh7.5.1 HCVcc-Cre infection, luciferase reporter, 44 h; series mostly up to 41.8 µM; activity change, negative = inhibition: at the top concentration
# From the text: Hepatitis C virus (HCV) infects about 200 million people in the world. Many infected people progress to chronic liver disease including cirrhosis with a risk of developing liver cancer. To date, there is no effective vaccine for hepatitis C. Current therapy based on interferon is only effective in about half of the patients and is associated with significant adverse effects. The fraction of people with HCV who can complete a successful treatment is estimated to be no more than 10 percent. Recent development of direct-acting antivirals against HCV, such as protease and polymerase inhibitors, is promising but still requires combination with peginterferon and ribavirin for maximal efficacy. In addition, these agents are associated with high rate of resistance and many have significant side effects. Due to the lack of a culture system for infectious HCV, the search for new HCV drugs has been greatly hampered. […] High-throughput screening (HTS) with an infectious HCV system would cover the complete spectrum of potentially druggable targets in all stages of HCV lifecycle, and would have more biological relevance than other cell-based assays. Moreover, targeting several key processes in the viral life cycle may not only increase antiviral efficacy; more importantly, it may also reduce the capacity of the virus to develop resistance to the compound. The goal of this project is to identify novel HCV inhibitors as new therapies for hepatitis C, using a highly sensitive and specific assay platform which is based on a HCV infectious cell culture system established in the laboratory and adapted for high-throughput HCV drug screen. NIH Chemical Genomics Center [NCGC] NIH Molecular Libraries Probe Centers Network [MLPCN] MLPCN Grant: MH095511 Assay Submitter (PI): Jake Liang, NIDDK
# The assay will start with plating 1,000 cells/well in 3 µL volume and culture for 4 h. Then 23 nL of compounds from the library collection will be added to each well, followed by adding 2.5 µL of HCVcc-Cre virus (~ 0.5 moi) and further cultured for 44 h before the luciferase assay. A volume of 4.5 µL luciferase substrates will be added to each well and the plates will be incubated at room temperature for 15 min. and then read for 15 sec. for the luciferase activity
# % is scaled to controls: 0 for no effect and ±100 for the full control effect.
Structure (SMILES),"activity change, negative = inhibition",Potency
CN(C(=O)CN1C(=O)NC(C)(CCc2ccccc2)C1=O)c1ccccc1 (configuration not stated),16.1%,
Cc1sc2ncnc(N3CCC(C(=O)Nc4ccc(F)cc4Cl)CC3)c2c1C,,11.2 µM (active)
Clc1c(OCCCn2ccnc2)ccc2ccccc12,,14.1 µM (active)
COc1cc(/C=C/CNC[C@H]2O[C@@H](n3cnc(C(N)=O)n3)[C@H](O)[C@@H]2O)ccc1O,9.64%,
Cc1ccc(S(=O)(=O)N2CCN(C(=O)c3ccc(-n4cncn4)c([N+](=O)[O-])c3)CC2)cc1,-1.61%,
CC1CCCC(C)N1C(=O)COC(=O)COc1ccccc1C#N (configuration not stated),0.641%,
COc1ccc(CNC(=O)COC(=O)c2ccc(C)c(S(=O)(=O)N3CCOCC3)c2)cc1OC,-3.02%,
O=C1C=C(c2cccc(Cl)c2O)C[C@@H](c2ccc(F)cc2)C1,-2.53%,
O=C(CCNC(=O)c1ccc(Br)cc1)NCCCc1ccccc1,24.9%,
C/C(=N\NC(=O)c1ccccc1F)c1ccccn1,,11.2 µM (active)
O=C(/C=C/c1ccccc1[N+](=O)[O-])OC1CCCCC1=O (configuration not stated),-0.487%,
CC(C)(C)OC(=O)C[C@@H]1C/C=C\C[C@@H](CC(=O)N[C@H](CO)Cc2ccccc2)C(=O)NC[C@@H](c2ccccc2)OC1=O,2.19%,
CCOC(=O)c1sc(N)c(C#N)c1COC(=O)C1=COCCO1,4.34%,
CCCOc1ccc(C2c3c(oc4cc(C)c(C)cc4c3=O)C(=O)N2CCCN2CCOCC2)cc1 (configuration not stated),-7.54%,
Cc1ccccc1-n1nnc2c(=O)oc3ccccc3c21,,35.5 µM (active)
O=C(Cc1ccc([N+](=O)[O-])cc1)NCCc1ccc2c(c1)OCO2,3.93%,
CC(C)(C)OC(=O)C[C@@H]1C/C=C\C[C@@H](CC(=O)N(CCO)Cc2ccccc2)C(=O)N[C@H](Cc2ccccc2)COC1=O,14.1%,
CN1C(C(=O)NCc2ccco2)CC2Cn3c(nc4ccccc43)C21 (configuration not stated),10.9%,
COc1cc(OC)cc(C(=O)NC(C(=O)N2CCC2)C(C)C)c1 (configuration not stated),-12.1%,
Cc1ccc2c(O)c(Cc3ccccc3)c(=O)[nH]c2n1,7%,
Cc1ccc(S(=O)(=O)Nc2nc(CN3CCOCC3)nc3sc(C)c(C)c23)cc1,14.3%,
Cc1ccc(C(=O)OCC(=O)N2CC(C)CC(C)C2)cc1S(=O)(=O)N1CCCCC1 (configuration not stated),-4.66%,
CC(=O)c1ccc(NC(=O)c2sc3nc4n(c(=O)c3c2C)CCCCC4)cc1,,11.2 µM (active)
CCOc1ccc(N2CC(C(=O)NCCN3C(=O)S/C(=C\c4cccnc4)C3=O)CC2=O)cc1 (configuration not stated),-16.4%,
Cc1nc(NC(=O)CN(C)S(=O)(=O)c2ccc(Cl)cc2)sc1C,-3.57%,
CC(OC(=O)CNC(=O)c1ccc(Cl)c([N+](=O)[O-])c1)C(=O)NCc1ccco1 (configuration not stated),-1.08% [at 8.37 µM],
O=C(CSc1nnnn1-c1ccccc1)NCc1ccco1,-12.8%,
